# Bioassay records from PubChem.
# TMEM16A act = activators or potentiators of mouse TMEM16A chloride channel | hit rate 0.3% among 340,000 | B-score at 10 µM | HEK293 TMEM16A/YFP-H148Q/I152L, iodide quench fluorescence; stronger effect = lower value | Q8BHY3;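 active means fluorescence-ratio B-score plate-corrected deviation score at least 3 library SD below zero, with starting fluorescence score within 5 deviations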;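 further: channel opened by trigger with iodide after compound preincubation; score built on the fluorescence ratio of max minus min over baseline; more negative score means more quench and so TMEM16A activation or potentiation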
# CHT PAM = human CHT allosteric activation. AID 488977. hit rate 0.49% among 310,000. B-score at 10 µM. CHT-expressing cells, membrane potential dye, choline EC20; stronger effect = higher value; LV-AA mutant CHT in HEK293 cells. Q9GZV3;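 active means initial fluorescence not abnormally high and integrated response B-score, plate-corrected, over 3 SD above library mean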
# Target sequence (Q9GZV3 whole entry, looked up): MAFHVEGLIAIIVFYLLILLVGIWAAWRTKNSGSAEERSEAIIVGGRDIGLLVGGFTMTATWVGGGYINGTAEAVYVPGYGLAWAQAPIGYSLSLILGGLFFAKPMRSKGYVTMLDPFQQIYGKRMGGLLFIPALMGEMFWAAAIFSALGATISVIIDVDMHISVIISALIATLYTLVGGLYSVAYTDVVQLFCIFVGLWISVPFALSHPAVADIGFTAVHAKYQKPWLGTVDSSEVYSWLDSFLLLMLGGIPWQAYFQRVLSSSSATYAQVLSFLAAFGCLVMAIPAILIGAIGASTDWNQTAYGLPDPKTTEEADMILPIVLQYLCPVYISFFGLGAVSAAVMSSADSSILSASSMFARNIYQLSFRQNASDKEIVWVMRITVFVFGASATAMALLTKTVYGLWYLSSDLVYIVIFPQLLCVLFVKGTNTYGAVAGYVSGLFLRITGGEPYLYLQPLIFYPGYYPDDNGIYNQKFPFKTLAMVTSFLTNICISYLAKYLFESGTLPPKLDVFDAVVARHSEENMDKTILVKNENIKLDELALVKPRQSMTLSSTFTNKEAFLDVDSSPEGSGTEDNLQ
# GPR7 antag = blocks human GPR7 receptor signaling. hit rate 1.1% among 290,000. inhibition, % at 4.4 µM. GPR7-expressing cells, fluorescence antagonist assay. AID 1861; in the data active means inhibition above about 16%, passing the limit was not always enough;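 further: cells stimulated with the agonist NPW; 0% = agonist with vehicle and 100% = vehicle without agonist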
# CHT inh = inhibits the human high affinity choline transporter | Q9GZV3 | CHT-expressing cells, membrane potential dye, choline response; stronger effect = lower value | B-score at 10 µM | hit rate 0.86% among 310,000 | AID 488975;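 active means B-score over 3 SD under the library average, and starting fluorescence ratio not unusually high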;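 further: choline stimulus applied at its EC90 after an EC20 pre-addition; B-score computed on integrated fluorescence ratio after choline addition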
# Kir21 block = blocks the mouse Kir2.1 inward-rectifier potassium channel; P35561; HEK293-Kir2.1, FluxOR thallium flux fluorescence; stronger effect = lower value; B-score at 10 µM; hit rate 0.85% among 310,000;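 active means fluorescence ratio B-score at or below minus 3 SD of library scores, with starting-brightness B-score within 2 SD, cut at about -4.2 in these data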;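 further: channel flux triggered by added potassium and thallium sulfate stimulus; B-score of peak minus minimum fluorescence over baseline after thallium stimulus; more negative B-score means stronger Kir2.1 block with less thallium influx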
# ANO1 block = inhibitors of mouse TMEM16A calcium-activated chloride channel; HEK293 TMEM16A/YFP iodide influx fluorescence, ionomycin; normalized B-score (activity score, 25-100; higher = stronger inhibition) at 10 µM; AID 588511; hit rate 1.2% among 310,000;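 active means ratio plate-corrected score three or more library SD toward inhibition, starting fluorescence score within five deviations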;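 further: score derived from kinetic fluorescence span divided by baseline fluorescence per well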
# GPR7 antag cf = human GPR7 antagonism, confirmation assay; shares compounds with GPR7 antag; GPR7-expressing cells, calcium fluorescence antagonist mode; inhibition, % at 4.4 µM; hit rate 52% among 2,400; in the data active means inhibition above about 24%;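 further: stimulated with the GPR7 agonist NPW; 0% = agonist plus vehicle and 100% = vehicle alone without agonist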
# MCHR1 antagonist = antagonizes human MCHR1, a GPR7 antagonist counter-screen; shares compounds with GPR7 antag; MCHR1-expressing cells, fluorescence antagonist assay; inhibition, % at 4.4 µM; hit rate 62% among 2,400; in the data active means inhibition above about 22%;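 further: 0% = vehicle with agonist and 100% = vehicle without agonist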
# An asterisk follows results filed as active; i = inactive; . = no result shown. Hits are enriched below; roughly 3.7% of the tested compounds scored in any of these assays.
SMILES,TMEM16A act,CHT PAM,GPR7 antag,CHT inh,Kir21 block,ANO1 block,GPR7 antag cf,MCHR1 antagonist
CNC(=S)N(CCc1c(C)[nH]c2ccc(C)cc12)Cc1ccc(OC)c(OC)c1,i,i,3,i,-0.67,i,.,.
COc1cc(CN2CCN(CC#Cc3ccccc3)CC2CCO)cc(OC)c1 (stereo not given),i,i,-2,i,-1.5,i,.,.
Cc1nnc(SCC(=O)c2ccc(C(C)C)cc2)s1,i,i,-12,i,-0.32,i,.,.
CCOc1ccc2nc(SCC(=O)NC3CCCCC3)[nH]c2c1,i,i,-18,i,0.17,i,.,.
NC(=O)c1ccc(NC(=O)COC(=O)c2c[nH]c3ccccc23)cc1,i,.,.,.,.,.,.,.
CC(=O)Oc1c(I)cc(I)cc1C(=O)Nc1ccc(Cl)cc1,i,i,27*,i,0.83,100*,6,61*
COc1ccc(OC(=O)c2cc3cc(Cl)ccc3oc2=O)cc1,i,i,46*,i,0.14,i,-9,-2
CCSc1nsc(NC(=O)Nc2cccc(F)c2)n1,i,i,36*,i,-0.52,100*,46*,60*
C[C@@H](NC(=O)/C(C#N)=C/c1ccc(O)c(O)c1)c1ccccc1,i,i,.,i,.,i,.,.
COc1ccc(C(=O)Nc2nnc(S(=O)(=O)N(C)Cc3ccccc3)s2)cc1,i,i,41*,i,-0.65,i,22,31*
CCO[C@H]1OC(C(=O)NCc2ccccc2)=C[C@@H](c2ccc3c(c2)OCO3)[C@@H]1CCCO,i,i,33*,i,0.09,i,18,16
Cc1ccc(-c2ccc(OC(=O)c3ccc(=O)[nH]c3)c(C)c2)cc1,i,i,-6,i,-0.75,i,.,.
COCCCNC(=O)c1ccc(N2CCCC2)c(NS(=O)(=O)c2ccc(C)cc2)c1,i,i,-12,i,0.04,i,.,.
NC(=O)C1CCN(c2cc(Cl)ccc2[N+](=O)[O-])CC1,i,i,26*,i,-0.05,i,-9,-10
CCOC(=O)c1ccc(NC(=S)N2CCN(Cc3ccccc3)CC2)cc1,i,i,-12,i,0.8,i,.,.
COc1ccc(NC(=O)Nc2nnc(Cc3ccccc3)s2)cc1,i,i,-4,i,0.4,i,.,.
CCc1cc(=O)oc2c3c(cc(OCC(=O)NCc4ccco4)c12)OC(C)(C)CC3,i,i,41*,i,0,i,15,32*
CCOC(=O)N/N=C/c1ccc(OCCSc2ccc(Cl)cc2)c(OC)c1,i,i,-3,i,1.4,i,.,.
CCCc1nc2nc(C)c(NS(=O)(=O)c3ccc(Cl)cc3)c(=O)n2[nH]1,i,i,-5,i,0.44,i,.,.
CCN(CC)c1ccc2cc(-c3nc4ccccc4[nH]3)c(=O)oc2c1,i,i,28*,i,-8.3,i,81*,89*
CC(C)CC1NC(=O)N(CC(=O)N(C)C2CCCCC2)C1=O (stereo not given),i,.,.,.,.,.,.,.
CC(=O)c1ccc(S(=O)(=O)N2CCN(C(=O)CSc3ccc(C)c(C)c3)CC2)cc1,i,i,35*,i,-0.43,i,20,7
Cc1cc(C)cc(NC(=O)C2C3C=CC4(O3)C2C(=O)N(CCCN2CCCC2)C4C(=O)NC2CCCC(C)C2C)c1 (stereo not given),i,i,27*,i,-0.82,i,-19,-11
O=C(CCc1ccccc1)N1CCN(c2ccc([N+](=O)[O-])cc2)CC1,i,i,26*,i,0.82,i,37*,37*
O=C(CSc1ccc(F)cc1)Nc1ccc2c(c1)C(=O)NC2=O,i,i,25*,i,-0.06,i,36*,43*
SMILES,TMEM16A act,CHT PAM,GPR7 antag,CHT inh,Kir21 block,ANO1 block,GPR7 antag cf,MCHR1 antagonist
Cc1cccc(N(C)C(=O)COc2cc(=O)n(C)c3ccccc23)c1,i,i,64*,i,-0.14,i,-2,6
CN(CC(=O)NCC(=O)Nc1ccc(F)cc1)C1CCS(=O)(=O)C1 (stereo not given),i,.,.,.,.,.,.,.
CCCCNc1nc2ccccc2n1CC(=O)Nc1c(C)cccc1CC,i,i,33*,i,0.35,i,32*,21
O=C(NCc1cccc(Cl)c1)C1CCC(=O)N(CCN2CCOCC2)C1 (stereo not given),i,i,-8,i,0,i,.,.
Cc1ccc(-n2c(SCC(=O)N3CC(=O)Nc4ccccc43)nc3ccccc3c2=O)cc1,i,i,27*,i,0.96,i,6,-10
CCn1c(-c2ccc(N(C)C)cc2)nc2ccccc21,i,i,37*,i,1,i,17,26*
O=C(CSc1nc2ccccc2c(=O)n1CCCN1CCOCC1)Nc1ccc(Br)cc1,i,.,.,.,.,.,.,.
Cc1cccc2cc(CNCC3CCCO3)c(Cl)nc12 (stereo not given),i,i,22*,i,0.13,i,-3,7
COc1ccc(NC(=O)CN2C(=O)COc3ccc(S(=O)(=O)N4CCCCCC4)cc32)cc1,i,i,2,i,-0.23,i,.,.
CC[C@@H](C(=O)[C@@H](C)[C@@H](O)[C@H](C)CCc1ccc(C)c(O)c1C(=O)O)[C@H]1O[C@](CC)([C@H]2CC[C@](O)(CC)[C@H](C)O2)C[C@@H]1C,-5.5*,i,48*,i,-1.4,100*,48*,38*
O=C(CC1SC(=NCCc2ccccc2)N(/N=C/c2cccs2)C1=O)Nc1ccc(Cl)cc1 (stereo not given),i,i,-8,i,0.37,i,.,.
Cc1ccc2sc(N(CCCN(C)C)C(=O)CCS(=O)(=O)c3ccccc3)nc2c1C,i,i,48*,i,-2.2,i,43*,51*
COc1ccc(CN(C)C(=O)c2ccccc2Sc2ccccc2C#N)cc1OC,i,i,-3,i,-1.8,i,.,.
CCC(=O)N(Cc1ccc(S(N)(=O)=O)cc1)C1CC(=O)N(c2ccccc2)C1=O (stereo not given),i,i,0,i,1.1,i,.,.
Cc1ccc(C(=O)N/N=C\c2ccc([N+](=O)[O-])o2)cn1,i,i,26*,i,0.74,i,-18,-9
O=C(CCNS(=O)(=O)c1ccc(F)c(Cl)c1)NCc1ccccc1F,i,.,.,.,.,.,.,.
COc1ccccc1-c1cc(C(=O)N2CCN(c3ccccc3)CC2)no1,i,i,-13,i,-0.04,i,.,.
